From PubChem BioAssay AID1159580 (chemical genetic matrix, 2015)
In all, about 5,500 compounds went through this assay and about 2,000 (36%) were called active. Not shown: some 18% with an inconclusive outcome. No stated cut-off is given here; in the data, active means normalized growth mostly below about 0.91 (no sharp cut-off); inconclusive means no clear call, values can overlap the other calls; inactive means mostly above about 0.92. This is one part of the list.

Assay: chemical genetic growth profiling, strain panel (AID 1159580);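 further: tested at 20 µM; growth read once vehicle control cultures reached saturation at 30 °C; 1 = growth at the plate median or of vehicle wells; lower values mean less growth of the strain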
Conditions: S. cerevisiae deletion strains, growth OD
[1] = locus YAR019C, strain CDC15, hits give low values
[2] = locus YBL105C, strain PKC1, hits give low values
[3] = locus YBR135W, strain CKS1, hits give low values
[4] = locus YBR136W, strain MEC1, hits give low values
[5] = locus YBR160W, strain CDC28, hits give low values
[6] = locus YDL017W, strain CDC7, hits give low values
[7] = locus YDL028C, strain MPS1, hits give low values
[8] = locus YDL101C, strain DUN1, hits give low values
[9] = locus YDL108W, strain KIN28, hits give low values
[10] = locus YDL132W, strain cdc53, hits give low values
[11] = locus YDL214C, strain PRR2, hits give low values
[12] = locus YDR052C, strain DBF4, hits give low values
[13] = locus YDR054C, strain cdc34, hits give low values
[14] = locus YDR226W, strain ADK1, hits give low values
[15] = locus YDR477W, strain SNF1, hits give low values
[16] = locus YER123W, strain YCK3, hits give low values
[17] = locus YER133W, strain GLC7, hits give low values
[18] = locus YFL009W, strain cdc4, hits give low values
[19] = locus YFL029C, strain CAK1, hits give low values
[20] = locus YFR003C, strain YPI1, hits give low values
[21] = locus YFR019W, strain FAB1, hits give low values
[22] = locus YFR028C, strain CDC14, hits give low values
[23] = locus YGR040W, strain KSS1, hits give low values
[24] = locus YGR052W, strain FMP48, hits give low values
[25] = locus YGR092W, strain DBF2, hits give low values
[26] = locus YHR030C, strain SLT2, hits give low values
[27] = locus YHR079C, strain IRE1, hits give low values
[28] = locus YHR082C, strain KSP1, hits give low values
[29] = locus YHR205W, strain SCH9, hits give low values
[30] = locus YIL147C, strain SLN1, hits give low values
[31] = locus YJL095W, strain BCK1, hits give low values
[32] = locus YJL128C, strain PBS2, hits give low values
[33] = locus YJL157C, strain FAR1, hits give low values
[34] = locus YJR016C, strain ILV3, hits give low values
[35] = locus YJR066W, strain TOR1 (second series), hits give low values
[36] = locus YJR066W, strain TOR1, hits give low values
[37] = locus YKL048C, strain ELM1, hits give low values
[38] = locus YKL067W, strain YNK1, hits give low values
[39] = locus YKL101W, strain HSL1, hits give low values
[40] = locus YKL193C, strain SDS22, hits give low values
[41] = locus YKL203C, strain TOR2, hits give low values
[42] = locus YLR113W, strain HOG1, hits give low values
[43] = locus YLR133W, strain CKI1, hits give low values
[44] = locus YLR403W, strain SFP1, hits give low values
[45] = locus YML070W, strain DAK1, hits give low values
[46] = locus YMR001C, strain CDC5, hits give low values
[47] = locus YMR205C, strain PFK2 (second series), hits give low values
[48] = locus YMR277W, strain FCP1, hits give low values
[49] = locus YNL006W, strain LST8, hits give low values
[50] = locus YNL020C, strain ARK1, hits give low values
[51] = locus YNL161W, strain CBK1, hits give low values
[52] = locus YNL183C, strain NPR1, hits give low values
[53] = locus YNL207W, strain RIO2, hits give low values
[54] = locus YNL222W, strain SSU72, hits give low values
[55] = locus YNL307C, strain MCK1 (second series), hits give low values
[56] = locus YOL078W, strain AVO1, hits give low values
[57] = locus YOL136C, strain PFK27, hits give low values
[58] = locus YOR061W, strain CKA2, hits give low values
[59] = locus YOR119C, strain RIO1, hits give low values
[60] = locus YOR231W, strain MKK1, hits give low values
[61] = locus YOR329C, strain SCD5, hits give low values
[62] = locus YPL031C, strain PHO85, hits give low values
[63] = locus YPL153C, strain RAD53, hits give low values
[64] = locus YPL204W, strain HRR25, hits give low values
[65] = locus YPL209C, strain IPL1, hits give low values
[66] = locus YPL256C, strain CLN2, hits give low values
[67] = locus YPR025C, strain CCL1, hits give low values
[68] = locus YPR106W, strain ISR1, hits give low values
[69] = locus YPR111W, strain DBF20, hits give low values
[70] = strain NNK1, hits give low values
[71] = strain TSCII, hits give low values

Measured: normalized growth

Cn1cc(Br)c(-c2cccc(NS(=O)(=O)c3ccc(Cl)cc3)c2)n1
inactive: [1] 0.987 | [2] 0.976 | [3] 0.998 | [4] 0.995 | [5] 0.979 | [6] 0.987 | [7] 0.992 | [8] 0.977 | [9] 0.999 | [10] 0.994 | [11] 1 | [12] 0.976 | [13] 0.988 | [14] 0.987 | [15] 0.992 | [16] 0.998 | [17] 1 | [18] 0.989 | [19] 0.993 | [20] 0.994 | [21] 1 | [22] 0.998 | [23] 0.995 | [24] 1.04 | [25] 0.984 | [26] 1.12 | [27] 1.11 | [28] 1.11 | [29] 0.987 | [30] 0.986 | [31] 0.988 | [32] 0.986 | [33] 0.998 | [34] 0.993 | [35] 1.01 | [36] 1.07 | [37] 0.999 | [38] 1.02 | [39] 1 | [40] 0.995 | [41] 1.06 | [42] 0.983 | [43] 1 | [44] 0.999 | [45] 1.01 | [46] 0.985 | [47] 1.01 | [48] 0.998 | [49] 0.999 | [50] 0.997 | [51] 0.981 | [52] 1.06 | [53] 0.987 | [54] 0.995 | [55] 0.98 | [56] 1 | [57] 1 | [58] 1 | [59] 1.06 | [60] 0.982 | [61] 0.986 | [62] 0.989 | [63] 0.994 | [64] 0.997 | [65] 0.992 | [66] 1.13 | [67] 0.981 | [68] 0.99 | [69] 0.985 | [70] 1 | [71] 0.993

O=S(=O)(Nc1c(F)cccc1F)c1ccc(Cl)c(Cl)c1
inactive: [1] 0.933 | [2] 0.946 | [3] 0.932 | [4] 0.943 | [5] 0.937 | [6] 0.945 | [7] 0.939 | [8] 0.949 | [9] 0.947 | [10] 0.961 | [11] 0.984 | [12] 0.956 | [13] 0.933 | [14] 0.943 | [15] 0.959 | [16] 0.962 | [17] 0.964 | [18] 0.931 | [19] 0.933 | [20] 0.946 | [21] 0.948 | [22] 0.933 | [23] 0.951 | [24] 1.05 | [25] 0.843 | [26] 0.956 | [27] 0.942 | [28] 1 | [29] 0.982 | [30] 0.933 | [31] 0.947 | [32] 0.874 | [33] 0.97 | [34] 0.931 | [35] 0.967 | [36] 1.03 | [37] 0.93 | [38] 0.962 | [39] 0.96 | [40] 0.937 | [41] 1.02 | [42] 0.926 | [43] 0.964 | [44] 0.966 | [45] 0.961 | [46] 0.937 | [47] 0.973 | [48] 0.936 | [49] 0.941 | [50] 0.955 | [51] 0.94 | [52] 0.947 | [53] 0.937 | [54] 0.937 | [55] 0.95 | [56] 0.938 | [57] 0.985 | [58] 0.969 | [59] 1.05 | [60] 0.935 | [61] 0.943 | [62] 0.964 | [63] 0.927 | [64] 0.95 | [65] 0.94 | [66] 0.914 | [67] 0.934 | [68] 0.957 | [69] 0.934 | [70] 0.953 | [71] 0.93
